{
  "source": "PubChem BioAssay (NCATS)",
  "note": "Results filed as inconclusive are left out. Entries that show only a call come without a potency. Activity calls are given as the source filed them. Unless noted, calls follow the shape of the dose curve; as a rule, active = well fitted inhibition curve with a large enough effect; inconclusive = small, poorly fitted or top-dose-only effect; inactive = flat fitted curve, though single readings scatter.",
  "data": [
    {"test_system": "not listed separately", "assay": "Confirmatory qHTS for VERO E6 Cytotoxicity Assay: Counterscreen for SARS-CoV-2 CPE Assay (AID 1508605; calls by dose curve; also: nearly all actives have a fitted effect of over 60% in size; also: potency is read from the fitted curve at half-maximal effect)", "details": "cell viability luminescence; series mostly up to 20 µM", "values": [
      {"smiles": "CCCCCCCc1ccc(CCc2cccc(O)c2C(=O)O)cc1", "Potency": "inactive"},
      {"smiles": "CN(C)c1ccc(C2Nc3ccc4ccccc4c3C3=C2C(=O)CC(C)(C)C3)cc1Br", "note": "(stereo not drawn)", "Potency": "inactive"},
      {"smiles": "Nc1ccc(C(=O)c2cc3c(ccc4ccccc43)[nH]2)cc1", "Potency": "14.1 µM (active)"},
      {"smiles": "O=C(c1ccc(Nc2nccc(-c3cc4ccccc4s3)n2)cc1)N1CCC(N2CCCC2)CC1", "Potency": "10 µM (active)"},
      {"smiles": "CCN(CC)CCCCNc1nc2cc(Cl)c(Cl)cc2nc1-c1ccc(-c2cccs2)s1", "Potency": "10 µM (active)"},
      {"smiles": "COc1cccc2c1CCCC2CCCN1CCN(C2CCCCC2)CC1", "note": "(stereo not drawn)", "Potency": "inactive"},
      {"smiles": "COc1c(C)cnc(Cn2cnc3c(Cl)nc(N)nc32)c1C", "Potency": "inactive"}
    ]},
    {"test_system": "not listed separately", "assay": "Confirmatory qHTS for activators (rescue) of SARS-CoV-2 Cytopathic Effect (CPE) (AID 1508606; calls by dose curve; also: nearly all actives have a fitted effect of over 70% in size; also: potency is read from the fitted curve at half-maximal effect)", "details": "Vero E6 SARS-CoV-2 CPE rescue, viability luminescence; series mostly up to 20 µM", "values": [
      {"smiles": "CN(C)c1ccc(C2Nc3ccc4ccccc4c3C3=C2C(=O)CC(C)(C)C3)cc1Br", "note": "(stereo not drawn)", "Potency": "inactive"},
      {"smiles": "O=C(c1ccc(Nc2nccc(-c3cc4ccccc4s3)n2)cc1)N1CCC(N2CCCC2)CC1", "Potency": "3.55 µM (active)"},
      {"smiles": "S=C(NCc1ccc2c(c1)OCO2)N1CCN(c2ncnc3c2oc2ccccc23)CC1", "Potency": "3.55 µM (active)"},
      {"smiles": "COc1cccc2c1CCCC2CCCN1CCN(C2CCCCC2)CC1", "note": "(stereo not drawn)", "Potency": "11.2 µM (active)"}
    ]},
    {"target": "Calcium and integrin-binding protein 1 (Homo sapiens) (UniProt Q99828)", "sequence (Q99828 whole entry, looked up)": "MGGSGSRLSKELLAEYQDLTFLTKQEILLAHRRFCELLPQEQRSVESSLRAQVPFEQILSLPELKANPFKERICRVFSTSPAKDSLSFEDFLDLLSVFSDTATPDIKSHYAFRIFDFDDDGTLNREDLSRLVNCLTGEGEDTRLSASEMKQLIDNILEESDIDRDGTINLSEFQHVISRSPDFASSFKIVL", "assay": "Primary qHTS for Identification of Calcium Integrin Binding Protein 1 (CIB1) Competitor (AID 1508620);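 also: GST tagged CIB1 binding a fluorescein labelled alphaIIb integrin peptide tracer; top concentration of the series differs between compounds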", "details": "CIB1-GST / FITC-alphaIIb peptide fluorescence polarization; series mostly up to 57.7 µM", "procedure,_shortened": "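CIB1-GST (1 uM final) and compound incubated 15 min at room temperature before adding FITC-alphaIIb peptide tracer (100 nM final). Competition for binding read by fluorescence polarization (ex 480, em 540) after another 15 min at room temperature.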", "values": [
      {"smiles": "CCCN1CCO[C@@H]2c3cc(O)ccc3OC[C@@H]21", "outcome": "inactive"},
      {"smiles": "CC(=CCCC1=CCC(C2=CC(=O)OC2O)OC1O)CCC1=C(C)CCCC1(C)C", "note": "(stereo not drawn)", "outcome": "inactive"},
      {"smiles": "C[C@]12COC(=O)C[C@@H]1CC[C@@H]1[C@H]2CC[C@@]2(C)[C@H]1CC[C@]2(C)O", "outcome": "inactive"},
      {"smiles": "Cc1c(C(=O)Nc2cccc(C(F)(F)F)c2)cc(-c2ccccc2)n1CCCN1CCOCC1", "outcome": "inactive"},
      {"smiles": "CCOP(=O)(OCC)C(C)NC(=O)N(CCCl)N=O", "note": "(stereo not drawn)", "outcome": "inactive"},
      {"smiles": "N=c1c2c(-c3ccccc3)c(-c3ccccc3)n(Cc3ccccc3)c2ncn1C1CCC(O)CC1", "note": "(stereo not drawn)", "outcome": "inactive"},
      {"smiles": "O=S(=O)(CC1CS1)c1ccc(Oc2ccccc2)cc1", "note": "(stereo not drawn)", "outcome": "inactive"},
      {"smiles": "C=C[C@@H]1CN2CCC1C[C@H]2[C@H](O)c1ccnc2ccccc12", "note": "(stereo partly drawn)", "outcome": "inactive"},
      {"smiles": "CC(C)N(CCNC(=O)CN1CCCC1=O)C(C)C", "outcome": "inactive"},
      {"smiles": "CC(=O)N(C)c1cccc(-c2ccnc3c(C(=O)c4cccs4)cnn23)c1", "outcome": "inactive"},
      {"smiles": "CC(C)(C)[C@]1(O)C[C@@H]2OC(=O)C[C@@]23C(=O)O[C@@H]2OC(=O)[C@H](O)C213", "note": "(stereo partly drawn)", "outcome": "inactive"},
      {"smiles": "C[C@H]([C@H](O)CCC(C)(C)O)[C@H]1CC[C@@]2(O)C3=CC(=O)[C@@H]4C[C@@H](O)[C@@H](O)C[C@]4(C)[C@@H]3CC[C@]12C", "outcome": "inactive"},
      {"smiles": "O=C1CCC[C@@H]2[C@H]3CCCN4CCC[C@@H](CN12)[C@@H]34", "outcome": "inactive"},
      {"smiles": "CC(C)(O)C=CC(=O)[C@](C)(O)[C@H]1[C@H](O)C[C@]2(C)[C@@H]3CC=C4[C@@H](C=C(O)C(=O)C4(C)C)[C@]3(C)C(=O)C[C@@]12C", "outcome": "inactive"},
      {"smiles": "CC(C)[C@]12O[C@@H]1[C@@H]1O[C@]13[C@]1(O[C@H]1C[C@@H]1C4=C(CC[C@@]13C)C(=O)OC4)[C@H]2O", "outcome": "inactive"},
      {"smiles": "CC(=O)OCC1=C(C(=O)O)N2C(=O)[C@@H](N)[C@@H]2SC1", "outcome": "inactive"},
      {"smiles": "CCOC(=O)c1cncn1[C@H](C)c1ccccc1", "outcome": "inactive"}
    ]}
  ]
}
